Test results published in the supplement of paper PMC11732987, “Enantioselective OTUD7B fragment discovery through chemoproteomics screening and high-throughput optimisation” (Communications Chemistry, 2025).

Key:
Experiment in all cases: log2 ratio of Biotin-Ahx-Ub-VS probe labelling (fragment/DMSO); higher = less target engagement (more negative = stronger competition), active = hit call of the paper (q ≤ 0.05, log2 ratio ≤ -1)
Settings in all cases: compound concentration: 200 uM; treatment time: 3 h
[1] = molecular target: USP34 (UniProt Q70CQ2)
Sequence of USP34 (Q70CQ2 whole entry, the tested form may be a part): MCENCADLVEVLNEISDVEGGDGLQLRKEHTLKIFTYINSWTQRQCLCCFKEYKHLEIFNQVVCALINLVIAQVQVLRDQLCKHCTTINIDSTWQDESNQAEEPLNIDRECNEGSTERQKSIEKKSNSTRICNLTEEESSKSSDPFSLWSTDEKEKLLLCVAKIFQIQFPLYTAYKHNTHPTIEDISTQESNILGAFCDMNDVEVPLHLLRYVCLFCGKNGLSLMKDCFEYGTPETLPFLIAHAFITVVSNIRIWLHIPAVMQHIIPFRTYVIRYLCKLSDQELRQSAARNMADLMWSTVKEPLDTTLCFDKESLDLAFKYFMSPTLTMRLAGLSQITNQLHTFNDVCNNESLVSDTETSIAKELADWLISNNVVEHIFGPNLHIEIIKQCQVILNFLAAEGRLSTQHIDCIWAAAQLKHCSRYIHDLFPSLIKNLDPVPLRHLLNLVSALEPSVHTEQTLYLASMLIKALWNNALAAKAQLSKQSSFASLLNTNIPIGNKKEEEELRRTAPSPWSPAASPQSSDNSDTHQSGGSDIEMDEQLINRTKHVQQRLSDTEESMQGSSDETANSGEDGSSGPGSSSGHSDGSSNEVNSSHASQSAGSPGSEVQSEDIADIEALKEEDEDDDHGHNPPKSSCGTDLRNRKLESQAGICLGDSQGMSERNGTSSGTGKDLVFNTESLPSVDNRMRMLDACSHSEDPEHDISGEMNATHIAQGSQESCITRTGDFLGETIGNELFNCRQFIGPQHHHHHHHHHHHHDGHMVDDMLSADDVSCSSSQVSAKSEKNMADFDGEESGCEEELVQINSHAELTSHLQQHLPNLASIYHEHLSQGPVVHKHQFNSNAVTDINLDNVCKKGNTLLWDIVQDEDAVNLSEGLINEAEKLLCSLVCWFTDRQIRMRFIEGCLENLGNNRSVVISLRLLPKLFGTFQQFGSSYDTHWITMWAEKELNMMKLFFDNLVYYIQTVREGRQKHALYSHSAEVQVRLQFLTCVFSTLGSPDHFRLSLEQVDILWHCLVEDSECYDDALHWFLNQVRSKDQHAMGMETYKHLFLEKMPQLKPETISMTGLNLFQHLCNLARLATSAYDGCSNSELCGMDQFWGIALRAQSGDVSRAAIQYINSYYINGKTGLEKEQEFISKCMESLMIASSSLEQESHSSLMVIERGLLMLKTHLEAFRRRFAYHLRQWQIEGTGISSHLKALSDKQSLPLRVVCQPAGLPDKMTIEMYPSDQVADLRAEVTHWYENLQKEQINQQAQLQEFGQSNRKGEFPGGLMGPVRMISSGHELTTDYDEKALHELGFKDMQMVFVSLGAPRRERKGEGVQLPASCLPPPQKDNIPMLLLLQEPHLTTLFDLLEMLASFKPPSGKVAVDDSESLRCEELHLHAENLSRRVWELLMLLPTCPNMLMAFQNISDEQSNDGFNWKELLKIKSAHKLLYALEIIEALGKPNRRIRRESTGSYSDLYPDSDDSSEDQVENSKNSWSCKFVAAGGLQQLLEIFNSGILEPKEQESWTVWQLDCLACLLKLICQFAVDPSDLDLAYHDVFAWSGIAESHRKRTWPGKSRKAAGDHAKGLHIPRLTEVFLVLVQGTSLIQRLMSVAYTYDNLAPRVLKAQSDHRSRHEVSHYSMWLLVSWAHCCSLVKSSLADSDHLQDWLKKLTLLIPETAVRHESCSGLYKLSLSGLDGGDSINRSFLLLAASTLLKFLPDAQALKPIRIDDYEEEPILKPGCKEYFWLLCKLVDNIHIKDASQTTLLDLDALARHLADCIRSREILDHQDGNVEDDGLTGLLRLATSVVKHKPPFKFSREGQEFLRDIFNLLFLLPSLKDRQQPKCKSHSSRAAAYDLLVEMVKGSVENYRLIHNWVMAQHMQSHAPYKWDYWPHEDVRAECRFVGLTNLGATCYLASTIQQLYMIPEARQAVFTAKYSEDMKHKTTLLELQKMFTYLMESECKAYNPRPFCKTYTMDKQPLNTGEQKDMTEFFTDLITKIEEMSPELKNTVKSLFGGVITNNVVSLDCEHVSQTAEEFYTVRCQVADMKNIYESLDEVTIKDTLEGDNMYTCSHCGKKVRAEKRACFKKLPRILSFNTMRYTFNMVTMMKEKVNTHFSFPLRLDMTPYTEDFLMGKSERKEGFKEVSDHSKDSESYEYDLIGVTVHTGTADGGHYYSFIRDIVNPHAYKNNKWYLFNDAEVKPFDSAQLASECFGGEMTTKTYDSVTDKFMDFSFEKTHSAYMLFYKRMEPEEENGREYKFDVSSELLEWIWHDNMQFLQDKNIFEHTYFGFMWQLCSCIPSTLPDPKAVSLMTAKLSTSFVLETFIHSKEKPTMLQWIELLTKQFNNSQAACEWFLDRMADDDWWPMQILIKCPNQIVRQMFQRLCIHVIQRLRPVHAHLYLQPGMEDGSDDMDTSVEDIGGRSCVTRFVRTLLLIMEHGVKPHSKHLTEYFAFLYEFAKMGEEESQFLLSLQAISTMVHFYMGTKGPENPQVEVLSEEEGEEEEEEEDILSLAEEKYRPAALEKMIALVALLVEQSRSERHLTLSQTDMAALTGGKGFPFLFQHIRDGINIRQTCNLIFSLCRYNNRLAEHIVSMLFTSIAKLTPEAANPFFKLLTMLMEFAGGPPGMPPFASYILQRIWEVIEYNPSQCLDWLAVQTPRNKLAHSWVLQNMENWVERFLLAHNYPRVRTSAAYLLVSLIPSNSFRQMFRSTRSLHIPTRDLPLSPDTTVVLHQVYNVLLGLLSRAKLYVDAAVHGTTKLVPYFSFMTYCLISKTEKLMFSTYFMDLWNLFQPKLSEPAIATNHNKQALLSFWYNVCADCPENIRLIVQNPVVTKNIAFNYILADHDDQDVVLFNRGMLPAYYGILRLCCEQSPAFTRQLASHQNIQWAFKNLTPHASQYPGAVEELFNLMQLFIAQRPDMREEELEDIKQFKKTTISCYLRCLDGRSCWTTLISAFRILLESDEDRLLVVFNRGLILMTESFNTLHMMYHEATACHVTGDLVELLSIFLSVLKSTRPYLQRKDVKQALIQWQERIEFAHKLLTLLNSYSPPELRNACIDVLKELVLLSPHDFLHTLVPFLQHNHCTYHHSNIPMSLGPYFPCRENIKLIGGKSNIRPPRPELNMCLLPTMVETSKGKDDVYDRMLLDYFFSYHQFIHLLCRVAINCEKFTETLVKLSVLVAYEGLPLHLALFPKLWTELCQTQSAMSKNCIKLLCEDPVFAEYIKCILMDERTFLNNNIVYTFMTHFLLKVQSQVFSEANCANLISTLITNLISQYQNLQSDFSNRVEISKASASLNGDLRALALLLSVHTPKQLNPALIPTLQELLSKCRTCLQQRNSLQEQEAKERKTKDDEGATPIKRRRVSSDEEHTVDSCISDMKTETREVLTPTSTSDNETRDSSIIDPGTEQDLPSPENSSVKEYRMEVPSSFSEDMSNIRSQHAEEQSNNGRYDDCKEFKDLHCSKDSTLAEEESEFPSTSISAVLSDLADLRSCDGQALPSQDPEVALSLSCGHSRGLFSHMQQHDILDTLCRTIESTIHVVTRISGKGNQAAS
Outline: (§1)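 HEK293T lysate (495 µg per sample, in Tris/CHAPS/IGEPAL buffer with protease inhibitors) was exposed in triplicate for 3 h to fragment at 200 µM or to vehicle, then to Biotin-Ahx-Ub-VS at 0.5 µM final for 1 h. Labelled DUBs were enriched on NeutrAvidin, digested with LysC and trypsin, and analysed by diaPASEF LC-MS/MS. Spectronaut label-free quantities were normalised to the global median, and values are average log2 ratios of fragment over vehicle from an unpaired t-test. Only proteins with ≥2 unique peptides were used.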

[2] = molecular target: T1, USP36 (UniProt Q9P275)
T1 sequence (whole entry): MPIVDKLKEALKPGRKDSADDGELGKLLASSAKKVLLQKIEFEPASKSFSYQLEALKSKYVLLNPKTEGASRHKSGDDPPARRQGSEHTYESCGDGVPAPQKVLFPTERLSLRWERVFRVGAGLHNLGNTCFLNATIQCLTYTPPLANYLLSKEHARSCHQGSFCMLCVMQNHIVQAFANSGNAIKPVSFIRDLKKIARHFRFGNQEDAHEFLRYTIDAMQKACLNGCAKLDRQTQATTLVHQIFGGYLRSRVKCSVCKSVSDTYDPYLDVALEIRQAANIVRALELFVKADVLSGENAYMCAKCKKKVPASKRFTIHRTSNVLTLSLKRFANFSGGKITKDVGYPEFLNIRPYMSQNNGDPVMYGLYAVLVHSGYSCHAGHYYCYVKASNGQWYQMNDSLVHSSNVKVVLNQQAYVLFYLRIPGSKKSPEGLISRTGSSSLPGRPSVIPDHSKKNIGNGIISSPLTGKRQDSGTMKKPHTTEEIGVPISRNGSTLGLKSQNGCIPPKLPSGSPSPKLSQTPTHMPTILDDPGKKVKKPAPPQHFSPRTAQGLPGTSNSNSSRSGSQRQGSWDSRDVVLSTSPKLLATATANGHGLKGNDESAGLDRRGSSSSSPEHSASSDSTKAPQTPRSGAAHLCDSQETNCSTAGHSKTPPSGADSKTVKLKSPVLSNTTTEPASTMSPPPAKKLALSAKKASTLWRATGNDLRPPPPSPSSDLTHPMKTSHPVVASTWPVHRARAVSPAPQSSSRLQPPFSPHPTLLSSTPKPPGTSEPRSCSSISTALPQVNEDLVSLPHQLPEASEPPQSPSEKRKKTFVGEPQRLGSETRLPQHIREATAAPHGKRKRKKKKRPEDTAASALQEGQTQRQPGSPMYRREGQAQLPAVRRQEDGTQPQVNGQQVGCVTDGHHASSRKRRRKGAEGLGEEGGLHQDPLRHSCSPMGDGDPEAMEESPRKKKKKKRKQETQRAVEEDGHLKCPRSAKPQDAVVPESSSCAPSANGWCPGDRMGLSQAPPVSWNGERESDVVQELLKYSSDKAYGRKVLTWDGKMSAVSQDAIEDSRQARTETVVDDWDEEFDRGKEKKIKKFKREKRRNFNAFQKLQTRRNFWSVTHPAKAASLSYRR
Outline: as §1

[3] = molecular target: T2, USP38 (UniProt Q8NB14)
T2 sequence (whole entry): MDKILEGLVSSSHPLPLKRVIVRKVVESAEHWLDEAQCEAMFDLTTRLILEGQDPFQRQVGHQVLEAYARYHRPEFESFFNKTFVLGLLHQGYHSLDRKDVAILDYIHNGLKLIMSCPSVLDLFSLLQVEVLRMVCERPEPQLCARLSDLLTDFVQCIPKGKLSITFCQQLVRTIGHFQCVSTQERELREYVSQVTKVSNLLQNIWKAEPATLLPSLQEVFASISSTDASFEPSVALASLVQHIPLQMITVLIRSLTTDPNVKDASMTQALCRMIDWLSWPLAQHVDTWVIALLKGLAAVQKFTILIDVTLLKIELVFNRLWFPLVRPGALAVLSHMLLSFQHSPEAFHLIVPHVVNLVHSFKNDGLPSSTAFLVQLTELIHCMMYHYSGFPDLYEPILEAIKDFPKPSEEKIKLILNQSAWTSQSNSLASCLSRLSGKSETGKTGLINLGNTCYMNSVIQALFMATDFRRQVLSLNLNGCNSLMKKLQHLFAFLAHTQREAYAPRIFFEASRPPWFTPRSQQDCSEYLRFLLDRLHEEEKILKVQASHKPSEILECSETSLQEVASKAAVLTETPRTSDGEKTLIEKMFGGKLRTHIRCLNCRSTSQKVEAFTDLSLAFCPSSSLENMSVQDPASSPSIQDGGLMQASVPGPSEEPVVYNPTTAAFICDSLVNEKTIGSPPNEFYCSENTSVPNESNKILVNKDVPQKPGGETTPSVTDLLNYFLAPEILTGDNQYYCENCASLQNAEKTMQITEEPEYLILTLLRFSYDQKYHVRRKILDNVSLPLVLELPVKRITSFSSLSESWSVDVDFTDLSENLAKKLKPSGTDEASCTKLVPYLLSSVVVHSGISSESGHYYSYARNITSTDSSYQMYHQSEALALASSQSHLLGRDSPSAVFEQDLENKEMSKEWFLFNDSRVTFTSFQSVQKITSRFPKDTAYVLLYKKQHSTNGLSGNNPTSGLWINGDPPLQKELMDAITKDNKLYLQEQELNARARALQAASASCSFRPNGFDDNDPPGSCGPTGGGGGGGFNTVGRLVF
Outline: as §1

[4] = molecular target: T3, USP39 (UniProt Q53GS9)
T3 sequence (whole entry): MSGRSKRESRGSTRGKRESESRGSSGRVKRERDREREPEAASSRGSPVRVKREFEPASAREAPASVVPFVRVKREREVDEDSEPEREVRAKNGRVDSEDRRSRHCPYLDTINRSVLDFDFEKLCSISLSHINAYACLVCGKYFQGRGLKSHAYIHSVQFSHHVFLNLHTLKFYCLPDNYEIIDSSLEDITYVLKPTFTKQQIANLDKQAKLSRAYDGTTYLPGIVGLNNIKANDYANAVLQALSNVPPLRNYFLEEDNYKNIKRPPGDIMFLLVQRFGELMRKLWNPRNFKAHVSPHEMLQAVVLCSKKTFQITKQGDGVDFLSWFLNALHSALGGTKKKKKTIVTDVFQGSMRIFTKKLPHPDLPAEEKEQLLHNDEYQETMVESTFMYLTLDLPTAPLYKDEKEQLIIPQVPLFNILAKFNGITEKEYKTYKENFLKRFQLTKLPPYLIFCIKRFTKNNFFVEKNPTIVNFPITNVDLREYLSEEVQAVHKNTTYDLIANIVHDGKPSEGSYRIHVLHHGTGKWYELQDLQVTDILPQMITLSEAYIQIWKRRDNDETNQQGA
Outline: as §1

[5] = molecular target: T4, USP4 (UniProt Q13107)
T4 sequence (whole entry): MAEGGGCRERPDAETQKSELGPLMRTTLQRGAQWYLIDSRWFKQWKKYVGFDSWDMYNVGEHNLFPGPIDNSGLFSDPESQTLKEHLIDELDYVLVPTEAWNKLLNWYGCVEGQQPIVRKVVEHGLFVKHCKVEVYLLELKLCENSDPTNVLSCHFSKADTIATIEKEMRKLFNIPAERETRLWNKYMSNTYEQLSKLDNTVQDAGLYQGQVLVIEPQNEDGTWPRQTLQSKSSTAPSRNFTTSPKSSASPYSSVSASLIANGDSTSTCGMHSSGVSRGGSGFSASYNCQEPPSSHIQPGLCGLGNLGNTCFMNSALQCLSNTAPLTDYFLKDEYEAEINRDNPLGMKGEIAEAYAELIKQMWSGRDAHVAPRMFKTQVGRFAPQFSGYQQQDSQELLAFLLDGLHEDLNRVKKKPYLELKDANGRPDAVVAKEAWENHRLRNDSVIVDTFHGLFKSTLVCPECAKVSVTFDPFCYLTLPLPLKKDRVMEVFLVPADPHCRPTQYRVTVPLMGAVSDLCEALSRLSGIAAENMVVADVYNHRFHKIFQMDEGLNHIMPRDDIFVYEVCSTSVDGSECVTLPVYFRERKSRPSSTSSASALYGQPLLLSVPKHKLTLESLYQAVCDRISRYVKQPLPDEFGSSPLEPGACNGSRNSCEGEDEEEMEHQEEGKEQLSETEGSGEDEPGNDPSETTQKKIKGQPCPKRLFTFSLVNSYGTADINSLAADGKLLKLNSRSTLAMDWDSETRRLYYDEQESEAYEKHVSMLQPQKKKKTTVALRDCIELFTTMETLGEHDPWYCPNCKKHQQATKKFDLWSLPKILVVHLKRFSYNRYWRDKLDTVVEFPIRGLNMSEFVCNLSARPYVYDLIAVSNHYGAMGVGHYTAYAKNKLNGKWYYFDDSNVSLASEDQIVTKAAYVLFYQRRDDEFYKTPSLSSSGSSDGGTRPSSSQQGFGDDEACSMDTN
Outline: as §1

Measured: log2 ratio of Biotin-Ahx-Ub-VS probe labelling

CCN(C(=O)CCl)C1CCS(=O)(=O)C1 (stereo not given)
inactive: [1] -0.11 | [2] -0.152 | [3] -0.0197 | [4] -0.0969 | [5] 0.159
